# Reference: PubChem BioAssay (NCI)
# The panel holds about 83,000 compounds, 20% with a hit somewhere; the sample as a whole holds those more often.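 Growth was measured after 48 h exposure to one concentration of compound in 96-well plates. Values under 10 count as active.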 Unmarked numbers belong to inactive results. Activity calls are given as the source filed them.
# What was measured:
# Experiment in all cases: NCI-60 one-dose screen, 48 h (100 = growth as untreated, 0 = no growth, -100 = all killed)
# Details in all cases: 10 µM unless noted
# NCI-H23 lung = test system: NCI-H23 lung
# NCI-H226 lung = test system: NCI-H226 lung
# NCI-H322M lung = test system: NCI-H322M lung
# HOP-62 NSCLC = test system: HOP-62 NSCLC
# NCI-H460 lung = test system: NCI-H460 lung
# HOP-92 NSCLC = test system: HOP-92 NSCLC
# NCI-H522 lung = test system: NCI-H522 lung
# A549/ATCC NSCLC = test system: A549/ATCC NSCLC
# 786-0 renal = test system: 786-0 renal
# COLO 205 colon = test system: COLO 205 colon
# DU-145 prostate = test system: DU-145 prostate
# K-562 leukemia = test system: K-562 leukemia
# MALME-3M melanoma = test system: MALME-3M melanoma
# MDA-MB-231 breast = test system: MDA-MB-231 breast
# RXF 393 renal = test system: RXF 393 renal
# SF-268 CNS = test system: SF-268 CNS
# SF-539 CNS = test system: SF-539 CNS
# UACC-257 melanoma = test system: UACC-257 melanoma
# M14 melanoma = test system: M14 melanoma
SMILES,growth (NCI-H23 lung),growth (NCI-H226 lung) [%],growth (NCI-H322M lung) [%],growth (HOP-62 NSCLC),growth (NCI-H460 lung),growth (HOP-92 NSCLC),growth (NCI-H522 lung),growth (A549/ATCC NSCLC),growth (786-0 renal),growth (COLO 205 colon),growth (DU-145 prostate),growth (K-562 leukemia),growth (MALME-3M melanoma),growth (MDA-MB-231 breast),growth (RXF 393 renal),growth (SF-268 CNS),growth (SF-539 CNS),growth (UACC-257 melanoma),growth (M14 melanoma)
Nc1c(C(=O)Nc2cccc(Cl)c2)sc2ncc(Cl)cc12,87%,75.7,64.7,73%,13.8%,91.9%,97.4%,43.4%,85.4%,79.6%,56.7%,80.6%,69.8%,83.7%,83.5%,63.5%,60.8%,100%,88.2%
O=C(c1ccccc1)C(CN1CCOCC1)c1ccccc1 (centres undefined),65.3%,40.1,84.7,81%,79.4%,40.5%,-51.3% (active),95.3%,31%,25.5%,28.9%,7.04% (active),-3.82% (active),33.2%,25.9%,27%,37.3%,51.5%,27.8%
CC(C)=CCC/C(C)=C/CC/C(C)=C/CSC[C@H](NC(=O)CCCCCN1CCN(C)CC1)C(=O)NC1CCCCCC1,58.1%,82.1,88.7,91.7%,2.84% (active),32.6%,59.8%,64.2%,75.9%,-71% (active),53%,-17.4% (active),-13.7% (active),-89.1% (active),80.3%,75.1%,82.9%,76.2%,83.7%
COc1cc(C(=O)/C=C/c2cc(-c3ccc4c(c3)OCO4)n[nH]2)cc(OC)c1OC,24.5%,38.1,19.3,-22.7% (active),-55.2% (active),73%,17.4%,28.8%,12.8%,32.3%,0.359% (active),-17% (active),68.5%,30.6%,1.1% (active),-8.16% (active),-51.9% (active),76.5%,81.4%
COc1ccc2c(c1)C/C(=C\c1cc(-c3cc(OC)c(OC)c(OC)c3)n[nH]1)C2=O,90.2%,82.3,93.9,103%,106%,79.1%,60.6%,92.9%,95.9%,109%,113%,53.7%,108%,78.9%,94.9%,100%,89.5%,97.3%,100%
COc1cccc(NC(=O)c2sc3nc4c(cc3c2N)C(=O)CCC4)c1,21.8%,74.9,56.5,27.8%,1.73% (active),57.3%,-21.1% (active),22.5%,41.1%,0.646% (active),11.8%,5.55% (active),50.1%,14.7%,41%,39.2%,-7.27% (active),66.5%,12.5%
O=c1c(CNc2ccc(S(=O)(=O)Nc3nccs3)cc2)coc2ccccc12,110%,96.1,87.6,98.7%,102%,80.1%,82.8%,95.5%,103%,119%,110%,92.2%,99.7%,98.8%,103%,113%,107%,106%,104%
CC(CNc1nc(Nc2ccc(Cl)c(Cl)c2)nc(C(Cl)(Cl)Cl)n1)N(C)C (centres undefined),14.2%,40.8,27.6,-68.4% (active),-63% (active),-17.7% (active),-86.8% (active),4.96% (active),-77.3% (active),-77.7% (active),5.37% (active),-54% (active),15.6%,-62.6% (active),-24.3% (active),11.5%,16.3%,-8.37% (active),-60.6% (active)
O=C1NC(=Nc2ccc(S(=O)(=O)Nc3nccs3)cc2)S/C1=C\c1coc2ccccc2c1=O,100%,97.8,101,99.5%,101%,95.3%,103%,99.7%,111%,113%,121%,93.8%,109%,105%,105%,123%,96.2%,105%,105%
Cc1cc(Nc2ccc(F)cc2)nc(N2CCN(c3ccnc4cc(Cl)ccc34)CC2)n1,28.9%,57.5,46.8,59.8%,11.6%,-7.85% (active),17.4%,29.8%,23.5%,-68% (active),35%,6.26% (active),12.7%,37.9%,38.9%,36.2%,14%,38.3%,12.9%
O=C1c2ccccc2C(=Cc2ccccc2)c2ccccc21,2.92% (active),38.7,66.8,21.3%,-6.75% (active),51.7%,-25.4% (active),19.8%,-15.9% (active),-21.1% (active),-21.3% (active),8.16% (active),41.6%,-20.7% (active),-1.26% (active),10.6%,-26.2% (active),15.7%,-20.5% (active)
COC(=O)c1cc(=O)nc(N/N=C/c2ccc(C)cc2)s1,107%,98.5,108,98.6%,106%,66.4%,91.9%,101%,103%,114%,114%,96.1%,94.3%,113%,111%,104%,102%,97.5%,99.1%
CC(C)=CCC/C(C)=C/CC/C(C)=C/CC/C(C)=C/CSC[C@H](NC(=O)CCCCCN1CCN(C)CC1)C(=O)NC1CCCCC1,73%,95.8,89.8,85.6%,-7.73% (active),76.4%,85%,71.7%,83.7%,8.86% (active),64.3%,-27.2% (active),71.2%,-81.3% (active),75.1%,84.8%,85.7%,105%,35.1%
COc1ccc(-c2cc(/C=C/C(=O)c3ccc(OC)c(OC)c3)[nH]n2)cc1,32.7%,50.9,26.1,8.64% (active),-71.1% (active),66.6%,1.47% (active),29.2%,13%,24.5%,0.792% (active),-29.8% (active),63.1%,28.8%,8.62% (active),7.76% (active),-50.7% (active),73.9%,41.8%
COc1ccc2c(c1)C/C(=C\c1cc(-c3ccc4c(c3)OCO4)n[nH]1)C2=O,111%,86.5,113,102%,92.6%,87.2%,105%,95.7%,106%,105%,112%,60.1%,112%,79.7%,95.6%,106%,92.4%,103%,97.2%
COc1ccc(-c2nc3ccccn3c2-c2nc3ccc(Cl)cc3[nH]2)cc1,98.3%,90.1,103,114%,98.8%,85%,73.9%,92.5%,97.6%,110%,107%,54.6%,109%,95.2%,95.8%,112%,98.9%,94.2%,103%
